Test systems include NCI-H23 lung; NCI-H226 lung; NCI-H322M lung; HOP-62 NSCLC; NCI-H460 lung; HOP-92 NSCLC; NCI-H522 lung; A549/ATCC NSCLC; 786-0 renal; DU-145 prostate; K-562 leukemia; MALME-3M melanoma; MDA-MB-231 breast; RXF 393 renal; SF-268 CNS; SF-295 CNS; SF-539 CNS; UACC-257 melanoma; M14 melanoma.
What all share (assay): NCI-60 one-dose screen, 48 h (100 = growth as untreated, 0 = no growth, -100 = all killed)
Common to all, as to details: 10 µM unless noted

SMILES strings stand for the structures. About 83,000 compounds went through this panel and 20% of them were active in at least one assay; those are over-represented in the sample as a whole.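 Treatment: one concentration, 48 hours, 96-well format. Scoring: percent growth, with anything below 10 considered active.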 A number with no mark means an inactive call. Activity calls are given as the source filed them.

Turning to `CCCCCCCSc1ccc(C(=O)O)cc1`, the growth is 102% in the assay with NCI-H23 lung; 97.2% in the assay with NCI-H226 lung; 99.7% in the assay on NCI-H322M lung; 106% in the assay on HOP-62 NSCLC; 104% in the assay on NCI-H460 lung; 83.5% in the assay with HOP-92 NSCLC. Also, the growth with NCI-H522 lung was 100%; in the assay on A549/ATCC NSCLC, 98.9%; in the assay on 786-0 renal, 100%; in the assay on DU-145 prostate, 119%; with K-562 leukemia, 105%; in the assay on MALME-3M melanoma it was 111%. For the same compound, the growth in the assay with MDA-MB-231 breast was 112%; in the assay with RXF 393 renal it was 94.4%; in the assay on SF-268 CNS, 109%; in the assay with SF-295 CNS, 94.3%; with SF-539 CNS, 99.7%; in the assay with UACC-257 melanoma, 95.8%. In addition, in the assay on M14 melanoma, the growth is 113%.
Turning to `COc1cc2c(cc1OC)-c1ccc3cc4c(cc3c1N(CCCn1ccnc1)C2)OCO4`, the growth in the assay on NCI-H23 lung was 16.6%; with NCI-H226 lung, 51.9%; with NCI-H322M lung it was 76.9%; in the assay on HOP-62 NSCLC, 24.9%; in the assay with NCI-H460 lung it was 6.34% (active); with HOP-92 NSCLC it was 26.8%. The growth was -19.1% (active) in the assay with NCI-H522 lung; 56.2% in the assay with A549/ATCC NSCLC; 35.1% with 786-0 renal; 39.6% in the assay with DU-145 prostate; 20.4% in the assay on K-562 leukemia; 47.8% in the assay with MALME-3M melanoma. Besides, the growth with MDA-MB-231 breast was 56.7%; in the assay on RXF 393 renal, 57.8%; in the assay with SF-268 CNS, 34.4%; in the assay with SF-295 CNS, 27.7%; with SF-539 CNS, 13.3%; in the assay on UACC-257 melanoma, 52.8%. Further, the growth with M14 melanoma was 27.1%.
With `OC(COc1cccc2ccccc12)CN1CCN(c2ccccc2)CC1` (configuration not stated), the growth with NCI-H23 lung is 87.3%; in the assay with NCI-H226 lung, 99.1%; in the assay with NCI-H322M lung it was 99.7%; with HOP-62 NSCLC, 90.4%; in the assay on NCI-H460 lung it was 106%; with HOP-92 NSCLC, 77.6%. For the same compound, the growth with NCI-H522 lung was 101%; in the assay with A549/ATCC NSCLC, 102%; in the assay with 786-0 renal, 94.2%; in the assay with DU-145 prostate it was 109%; with K-562 leukemia, 114%; in the assay on MALME-3M melanoma it was 97.7%. For the same compound, the growth was 96.1% with MDA-MB-231 breast; 9.82% (active) in the assay on RXF 393 renal; 103% in the assay with SF-268 CNS; 73.3% with SF-295 CNS; 99.8% with SF-539 CNS; 63.3% in the assay on UACC-257 melanoma. The growth in the assay with M14 melanoma is 86.8%.
As to `CCN(CC)c1ccc(Nc2ccc(CC(=O)c3ccccc3)cc2)cc1`, the growth was 81.1% in the assay on NCI-H23 lung; 97.4% in the assay on NCI-H226 lung; 90.7% with NCI-H322M lung; 94.6% in the assay on HOP-62 NSCLC; 96.3% in the assay with NCI-H460 lung; 77.5% in the assay on HOP-92 NSCLC. The growth in the assay on NCI-H522 lung is 47%; with A549/ATCC NSCLC it was 91.4%; in the assay with 786-0 renal, 88.3%; in the assay on DU-145 prostate it was 98.1%; with K-562 leukemia it was 82.3%; with MALME-3M melanoma it was 106%. The growth in the assay with MDA-MB-231 breast is 75.7%; with RXF 393 renal, 89.2%; with SF-268 CNS it was 87%; with SF-295 CNS, 97.8%; with SF-539 CNS it was 89.4%; with UACC-257 melanoma, 93.7%. Moreover, the growth in the assay with M14 melanoma was 87.6%.
On to `Cl.Fc1c[c-]c(-c2ccccn2)c(F)c1.[Pt].c1ccc(P(c2ccccc2)C([PH+](c2ccccc2)c2ccccc2)[PH+](c2ccccc2)c2ccccc2)cc1`, for which the growth in the assay with NCI-H23 lung was 5.53% (active); in the assay with NCI-H226 lung, 12.5%; in the assay with NCI-H322M lung, 20.8%; in the assay with HOP-62 NSCLC, 25.9%; in the assay with NCI-H460 lung it was 7.55% (active); in the assay with HOP-92 NSCLC, -12.9% (active). In addition, the growth is 12% in the assay with NCI-H522 lung; 15.4% in the assay on A549/ATCC NSCLC; 22.5% with 786-0 renal; 26.1% in the assay with DU-145 prostate; 13.6% with K-562 leukemia; -12.9% (active) in the assay on MALME-3M melanoma. The growth in the assay on MDA-MB-231 breast was -16% (active); in the assay on RXF 393 renal, 13.3%; with SF-268 CNS it was 26.4%; in the assay with SF-295 CNS, 5.14% (active); in the assay with SF-539 CNS, 9.54% (active); in the assay with UACC-257 melanoma, 6.42% (active). Besides, in the assay on M14 melanoma, the growth was 18.7%.
Turning to `COc1cc2c(cc1OC)-c1ccc3cc4c(cc3c1N(CCN1CCCC1)C2)OCO4`, the growth is 10.9% with NCI-H23 lung; -3.34% (active) in the assay on NCI-H226 lung; 5.86% (active) in the assay on NCI-H322M lung; -18.1% (active) in the assay with HOP-62 NSCLC; -19.4% (active) in the assay with NCI-H460 lung; 22.8% in the assay on HOP-92 NSCLC. Moreover, the growth in the assay with NCI-H522 lung is -39.7% (active); in the assay on A549/ATCC NSCLC it was 5.78% (active); in the assay with 786-0 renal, -32% (active); in the assay on DU-145 prostate, 11.5%; with K-562 leukemia it was -3.86% (active); in the assay with MALME-3M melanoma, 51.4%. The growth is -38.6% (active) in the assay with MDA-MB-231 breast; -3.76% (active) in the assay with RXF 393 renal; 20.1% in the assay with SF-268 CNS; 4.42% (active) in the assay on SF-295 CNS; 4.16% (active) in the assay with SF-539 CNS; 44.2% in the assay on UACC-257 melanoma. The growth with M14 melanoma is 17.4%.
As for `CCN(CCO)CC(=O)c1cc(Cl)cc(Cl)c1Cl`, the growth with NCI-H23 lung was 96.6%; with NCI-H226 lung it was 88.6%; with NCI-H322M lung, 101%; in the assay on HOP-62 NSCLC, 94.8%; with NCI-H460 lung it was 105%; in the assay with HOP-92 NSCLC it was 89.4%. In addition, the growth with NCI-H522 lung was 67.6%; with A549/ATCC NSCLC it was 96.1%; with 786-0 renal, 98.1%; with DU-145 prostate, 103%; with K-562 leukemia it was 99.2%; in the assay on MALME-3M melanoma, 98.2%. The growth with MDA-MB-231 breast is 103%; in the assay on RXF 393 renal it was 93.7%; in the assay on SF-268 CNS, 97.5%; in the assay on SF-295 CNS it was 97.8%; in the assay on SF-539 CNS, 104%; in the assay on UACC-257 melanoma it was 102%. In addition, the growth in the assay with M14 melanoma is 99.2%.
In the case of `Cc1cnc(Nc2ccc(OCCN3CCCC3)cc2)nc1NCc1ccco1`, the growth with NCI-H23 lung is 70.9%; in the assay on NCI-H226 lung it was 45.8%; in the assay with NCI-H322M lung, 81.9%; in the assay with HOP-62 NSCLC, 60.4%; in the assay on NCI-H460 lung, 72.8%; with HOP-92 NSCLC it was 54.8%. The growth was 70.1% in the assay with NCI-H522 lung; 76.3% in the assay with A549/ATCC NSCLC; 60.7% in the assay with 786-0 renal; 83.8% in the assay with DU-145 prostate; 12.9% with K-562 leukemia; 105% in the assay with MALME-3M melanoma. The growth is 55.6% in the assay with MDA-MB-231 breast; 48% in the assay with RXF 393 renal; 68.5% with SF-268 CNS; 84% in the assay on SF-295 CNS; 68.7% in the assay on SF-539 CNS; 96% with UACC-257 melanoma. The growth in the assay on M14 melanoma was 96.3%.

The values above are taken from PubChem BioAssay (NCI).
